Data published in PubChem BioAssay (NCI).
Compounds without any hit were thinned out: in the full panel of roughly 79,000, 15% have a hit. A number with no mark means an inactive call. The source made the active and inactive calls. No stated cut-off is given here; in the data, active means growth inhibition above about 70%; inactive means the rest.

Key:
[1] = NCI Yeast Anticancer Drug Screen. Data for the sgs1 strain (AID 173);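 further: 0% = growth of vehicle-only control cultures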; conditions: S. cerevisiae sgs1 mutant, hits give high values
How it was run: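 Strain with an altered DNA repair or cell cycle pathway exposed to compound. Growth then measured. Value = inhibition versus vehicle control.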

[2] = NCI Yeast Anticancer Drug Screen. Data for the mlh1 rad18 strain (AID 175); conditions: S. cerevisiae mlh1 rad18 strain growth inhibition, hits give high values
How it was run: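 A repair-deficient yeast strain is exposed to test compound, and growth is scored relative to vehicle-treated controls.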

[3] = NCI Yeast Anticancer Drug Screen. Data for the rad18 strain (AID 177); conditions: S. cerevisiae rad18 mutant growth inhibition, hits give high values
How it was run: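 DNA-repair-defective yeast; compound treatment; growth inhibition scored against vehicle.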

[4] = NCI Yeast Anticancer Drug Screen. Data for the wt1 strain (AID 149);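 further: 0% = growth of vehicle-treated wt1 cultures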; conditions: S. cerevisiae wt1 strain (SPY 50644) growth inhibition, hits give high values
How it was run: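 Compounds are added to wt1 yeast cultures. Growth is then measured. Inhibition is expressed relative to vehicle-treated controls.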

[5] = NCI Yeast Anticancer Drug Screen. Data for the rad50EPP+ strain (AID 151);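 further: 0% = growth of vehicle-treated control cultures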; conditions: S. cerevisiae rad50 mutant strain, hits give high values
How it was run: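 Measured: growth inhibition of rad50EPP+ yeast. Reference: vehicle-treated controls. Screen uses strains with defined genetic alterations in DNA damage repair or cell cycle control.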

[6] = NCI Yeast Anticancer Drug Screen. Data for the rad50 strain (AID 155);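 further: 0% = growth of vehicle-only cultures of the same strain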; conditions: S. cerevisiae rad50 strain growth inhibition, hits give high values
How it was run: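 Inhibition values express reduced yeast growth in compound-treated cultures relative to vehicle-treated controls.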

[7] = NCI Yeast Anticancer Drug Screen. Data for the mec2-1 strain (AID 157); conditions: S. cerevisiae mec2-1 strain, hits give high values
How it was run: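 Compounds were applied to mec2-1 yeast cells. Their growth was then compared with that of vehicle-treated cultures to give growth inhibition.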

[8] = NCI Yeast Anticancer Drug Screen. Data for the sgs1 mgt1 strain (AID 161);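 further: 0% = growth of cultures given vehicle only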; conditions: S. cerevisiae sgs1 mgt1 strain, hits give high values
How it was run: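 Percent growth inhibition was derived by comparing compound-exposed mutant yeast with vehicle-exposed cultures. The strain carries alterations in DNA damage repair.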

[9] = NCI Yeast Anticancer Drug Screen. Data for the CLN2oe strain (AID 163);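 further: 0% = growth of vehicle-only control cultures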; conditions: S. cerevisiae CLN2oe strain, hits give high values
How it was run: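 Cells of an engineered yeast line with disturbed cell-cycle regulation are treated with compound. Inhibition of growth is then calculated relative to the vehicle-treated reference.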

[10] = NCI Yeast Anticancer Drug Screen. Data for the bub3 strain (AID 167); conditions: S. cerevisiae bub3 mutant strain, hits give high values
How it was run: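 Steps: expose the mutant yeast strain to compound; grow alongside vehicle-treated cultures; measure growth; express inhibition against the vehicle cultures.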

[11] = NCI Yeast Anticancer Drug Screen. Data for the wt2 strain (AID 169);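 further: 0% = growth of vehicle-treated yeast cultures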; conditions: S. cerevisiae wt2 strain growth inhibition, hits give high values
How it was run: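 Growth of compound-treated yeast is measured and expressed as inhibition relative to vehicle-only controls.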

[12] = NCI Yeast Anticancer Drug Screen. Data for the mlh1 strain (AID 171);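 further: 0% = growth of vehicle-treated control cultures of the same strain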; conditions: S. cerevisiae mlh1 strain growth inhibition, hits give high values
How it was run: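 Test agents were incubated with yeast bearing a defined DNA damage repair or cell cycle control alteration; values are growth inhibition normalised to vehicle-treated cultures.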

[13] = NCI Yeast Anticancer Drug Screen. Data for the mgt1 strain (AID 153); conditions: S. cerevisiae mgt1 mutant growth inhibition, hits give high values
How it was run: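 Compounds were applied to mgt1 mutant yeast, and growth was then compared against vehicle-treated control cultures to give percent inhibition.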

[14] = NCI Yeast Anticancer Drug Screen. Data for the rad14 strain (AID 159);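 further: 0% = growth of vehicle-treated control cultures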; conditions: S. cerevisiae rad14 strain growth inhibition, hits give high values
How it was run: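 A mutant yeast strain defective in DNA damage repair is treated with compound; inhibition of its growth is scored against untreated, vehicle-exposed cultures.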

[15] = NCI Yeast Anticancer Drug Screen. Data for the cln2 rad14 strain (AID 165);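 further: 0% = growth equal to vehicle treated cultures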; conditions: S. cerevisiae cln2 rad14 strain, hits give high values
How it was run: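 Strain: cln2 rad14 yeast, altered in cell cycle control and DNA damage repair. Read-out: growth inhibition vs vehicle.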

[16] = at 5.0 µM (retest, dose inferred, filed as 0.5)
[17] = at 50.0 µM (retest, dose inferred, filed as 5.0)

## N#C/C(=C/c1c(Cl)cccc1Cl)C(N)=O
[1]; at 11.0 µM
  growth inhibition: 21%
[1]; at 33.0 µM
  growth inhibition: 74% (active)
[1]; at 100.0 µM
  growth inhibition: 98% (active)
[2]; [16]
  growth inhibition: 34%
[2]; [17]
  growth inhibition: 76% (active)
[2]; at 50.0 µM
  growth inhibition: 61.7%
[3]; at 1.2 µM
  growth inhibition: -19%
[3]; at 3.7 µM
  growth inhibition: -11%
[3]; at 11.0 µM
  growth inhibition: 6%
[3]; at 33.0 µM
  growth inhibition: 81% (active)
[3]; at 100.0 µM
  growth inhibition: 97% (active)

## CCN(CC)CC(O)c1cc(-c2ccc(Cl)cc2)nc2c(-c3ccccc3)cccc12 (stereo unspecified)
[4]; at 1.2 µM
  growth inhibition: 0%
[4]; at 3.7 µM
  growth inhibition: -2%
[4]; at 11.0 µM
  growth inhibition: 98% (active)
[4]; at 33.0 µM
  growth inhibition: 98% (active)
[4]; at 100.0 µM
  growth inhibition: 95% (active)
[5]; at 1.2 µM
  growth inhibition: -1%
[5]; at 3.7 µM
  growth inhibition: 7%
[5]; at 11.0 µM
  growth inhibition: 96% (active)
[5]; at 33.0 µM
  growth inhibition: 98% (active)
[5]; at 100.0 µM
  growth inhibition: 95% (active)
[6]; at 1.2 µM
  growth inhibition: 1%
[6]; at 3.7 µM
  growth inhibition: 6%
[6]; [16]
  growth inhibition: 48%
[6]; at 11.0 µM
  growth inhibition: 98% (active)
[6]; at 33.0 µM
  growth inhibition: 98% (active)
[6]; [17]
  growth inhibition: 94% (active)
[6]; at 50.0 µM
  growth inhibition: 94.7% (active)
[6]; at 100.0 µM
  growth inhibition: 93% (active)
[7]; at 1.2 µM
  growth inhibition: -8%
[7]; at 3.7 µM
  growth inhibition: -3%
[7]; [16]
  growth inhibition: 32%
[7]; at 11.0 µM
  growth inhibition: 98% (active)
[7]; at 33.0 µM
  growth inhibition: 98% (active)
[7]; [17]
  growth inhibition: 98% (active)
[7]; at 50.0 µM
  growth inhibition: 87.9% (active)
[7]; at 100.0 µM
  growth inhibition: 96% (active)
[8]; [16]
  growth inhibition: 41%
[8]; [17]
  growth inhibition: 97% (active)
[8]; at 50.0 µM
  growth inhibition: 97.7% (active)
[9]; at 1.2 µM
  growth inhibition: 0%
[9]; at 3.7 µM
  growth inhibition: 2%
[9]; at 11.0 µM
  growth inhibition: 98% (active)
[9]; at 33.0 µM
  growth inhibition: 97% (active)
[9]; at 100.0 µM
  growth inhibition: 94% (active)
[10]; at 1.2 µM
  growth inhibition: 1%
[10]; at 3.7 µM
  growth inhibition: -5%
[10]; [16]
  growth inhibition: 22%
[10]; at 11.0 µM
  growth inhibition: 98% (active)
[10]; at 33.0 µM
  growth inhibition: 97% (active)
[10]; [17]
  growth inhibition: 95% (active)
[10]; at 50.0 µM
  growth inhibition: 46.3%
[10]; at 100.0 µM
  growth inhibition: 92% (active)
[11]; at 1.2 µM
  growth inhibition: -2%
[11]; at 3.7 µM
  growth inhibition: -4%
[11]; at 11.0 µM
  growth inhibition: 99% (active)
[11]; at 33.0 µM
  growth inhibition: 98% (active)
[11]; at 100.0 µM
  growth inhibition: 94% (active)
[12]; at 1.2 µM
  growth inhibition: -2%
[12]; at 3.7 µM
  growth inhibition: 2%
[12]; at 11.0 µM
  growth inhibition: 99% (active)
[12]; at 33.0 µM
  growth inhibition: 98% (active)
[12]; at 100.0 µM
  growth inhibition: 95% (active)
[1]; at 1.2 µM
  growth inhibition: -1%
[1]; at 3.7 µM
  growth inhibition: 3%
[1]; at 11.0 µM
  growth inhibition: 98% (active)
[1]; at 33.0 µM
  growth inhibition: 98% (active)
[1]; at 100.0 µM
  growth inhibition: 96% (active)
[2]; [16]
  growth inhibition: 59%
[2]; [17]
  growth inhibition: 96% (active)
[2]; at 50.0 µM
  growth inhibition: 99.2% (active)
[3]; at 1.2 µM
  growth inhibition: -2%
[3]; at 3.7 µM
  growth inhibition: -1%
[3]; at 11.0 µM
  growth inhibition: 98% (active)
[3]; at 33.0 µM
  growth inhibition: 98% (active)
[3]; at 100.0 µM
  growth inhibition: 95% (active)

## CCCCOC(=O)CSSCC(=O)OCCCC
[4]; at 1.2 µM
  growth inhibition: -7%
[4]; at 3.7 µM
  growth inhibition: -2%
[4]; at 11.0 µM
  growth inhibition: 13%
[4]; at 33.0 µM
  growth inhibition: 81% (active)
[4]; at 100.0 µM
  growth inhibition: 97% (active)
[5]; at 1.2 µM
  growth inhibition: -17%
[5]; at 3.7 µM
  growth inhibition: -5%
[5]; at 11.0 µM
  growth inhibition: 45%
[5]; at 33.0 µM
  growth inhibition: 89% (active)
[5]; at 100.0 µM
  growth inhibition: 97% (active)
[13]; at 1.2 µM
  growth inhibition: 16%
[13]; at 3.7 µM
  growth inhibition: 10%
[13]; at 11.0 µM
  growth inhibition: 45%
[13]; at 33.0 µM
  growth inhibition: 83% (active)
[13]; at 100.0 µM
  growth inhibition: 99% (active)
[6]; at 1.2 µM
  growth inhibition: -11%
[6]; at 3.7 µM
  growth inhibition: 2%
[6]; [16]
  growth inhibition: 44%
[6]; at 11.0 µM
  growth inhibition: 17%
[6]; at 33.0 µM
  growth inhibition: 76% (active)
[6]; [17]
  growth inhibition: 99% (active)
[6]; at 50.0 µM
  growth inhibition: 91% (active)
[6]; at 100.0 µM
  growth inhibition: 97% (active)
[7]; at 1.2 µM
  growth inhibition: -38%
[7]; at 3.7 µM
  growth inhibition: -10%
[7]; [16]
  growth inhibition: 48%
[7]; at 11.0 µM
  growth inhibition: 7%
[7]; at 33.0 µM
  growth inhibition: 80% (active)
[7]; [17]
  growth inhibition: 99% (active)
[7]; at 50.0 µM
  growth inhibition: 91.9% (active)
[7]; at 100.0 µM
  growth inhibition: 98% (active)
[14]; at 1.2 µM
  growth inhibition: -11%
[14]; at 3.7 µM
  growth inhibition: -13%
[14]; at 11.0 µM
  growth inhibition: -3%
[14]; at 33.0 µM
  growth inhibition: 71% (active)
[14]; at 100.0 µM
  growth inhibition: 97% (active)
[8]; [16]
  growth inhibition: 9%
[8]; [17]
  growth inhibition: 99% (active)
[9]; at 1.2 µM
  growth inhibition: 8%
[9]; at 3.7 µM
  growth inhibition: 4%
[9]; at 11.0 µM
  growth inhibition: 8%
[9]; at 33.0 µM
  growth inhibition: 61%
[9]; at 100.0 µM
  growth inhibition: 98% (active)
[15]; [16]
  growth inhibition: 32%
[15]; [17]
  growth inhibition: 99% (active)
[10]; at 1.2 µM
  growth inhibition: 14%
[10]; at 3.7 µM
  growth inhibition: 14%
[10]; [16]
  growth inhibition: 56%
[10]; at 11.0 µM
  growth inhibition: 53%
[10]; at 33.0 µM
  growth inhibition: 88% (active)
[10]; [17]
  growth inhibition: 98% (active)
[10]; at 100.0 µM
  growth inhibition: 99% (active)
[11]; at 1.2 µM
  growth inhibition: -15%
[11]; at 3.7 µM
  growth inhibition: -1%
[11]; at 11.0 µM
  growth inhibition: 8%
[11]; at 33.0 µM
  growth inhibition: 70% (active)
[11]; at 100.0 µM
  growth inhibition: 98% (active)
[12]; at 1.2 µM
  growth inhibition: -26%
[12]; at 3.7 µM
  growth inhibition: 7%
[12]; at 11.0 µM
  growth inhibition: 37%
[12]; at 33.0 µM
  growth inhibition: 74% (active)
[12]; at 100.0 µM
  growth inhibition: 98% (active)
[1]; at 1.2 µM
  growth inhibition: -30%
[1]; at 3.7 µM
  growth inhibition: -8%
[1]; at 11.0 µM
  growth inhibition: 18%
[1]; at 33.0 µM
  growth inhibition: 70% (active)
[1]; at 100.0 µM
  growth inhibition: 96% (active)
[2]; [16]
  growth inhibition: 40%
[2]; [17]
  growth inhibition: 99% (active)
[2]; at 50.0 µM
  growth inhibition: 90.2% (active)
[3]; at 1.2 µM
  growth inhibition: -2%
[3]; at 3.7 µM
  growth inhibition: 15%
[3]; at 11.0 µM
  growth inhibition: 40%
[3]; at 33.0 µM
  growth inhibition: 84% (active)
[3]; at 100.0 µM
  growth inhibition: 98% (active)
